The results in this text go back to PubChem BioAssay AID2551 (National Center for Advancing Translational Sciences (NCATS), 2010).

Structures are written as SMILES. The whole screen tested about 310,000 compounds, of which about 17,000 (5.5%) were called active. Not shown: some 11% with an inconclusive outcome. The sample holds actives, similar compounds and a random draw of the others, so the mix is not that of the screen. The call rests on the fitted dose curve; in most records, active means well fitted inhibition curve with a large enough effect; inconclusive means small, poorly fitted or top-dose-only effect, or effect the other way; inactive means no such curve, though single readings can be large or run the other way.
On the % scale 0 is the no-effect control and ±100 the full control effect; potency means the concentration at half of the fitted maximal effect.

Nuclear receptor ROR-gamma (Mus musculus), sequence (P51450 whole entry, looked up, the tested form may be a part): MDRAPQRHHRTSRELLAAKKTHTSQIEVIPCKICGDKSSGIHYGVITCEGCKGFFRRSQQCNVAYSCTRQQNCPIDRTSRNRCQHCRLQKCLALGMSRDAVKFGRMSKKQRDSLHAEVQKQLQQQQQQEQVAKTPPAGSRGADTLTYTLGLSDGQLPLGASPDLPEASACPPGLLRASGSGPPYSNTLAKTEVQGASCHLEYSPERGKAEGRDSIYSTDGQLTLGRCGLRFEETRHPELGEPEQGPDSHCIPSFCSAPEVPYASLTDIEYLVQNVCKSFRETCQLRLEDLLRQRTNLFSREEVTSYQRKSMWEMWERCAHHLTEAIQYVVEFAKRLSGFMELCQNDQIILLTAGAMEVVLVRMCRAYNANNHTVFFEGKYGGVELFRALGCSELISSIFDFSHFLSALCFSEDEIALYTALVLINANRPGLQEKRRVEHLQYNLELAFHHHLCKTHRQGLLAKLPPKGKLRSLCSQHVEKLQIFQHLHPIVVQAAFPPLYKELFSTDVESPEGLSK

This assay deals with Nuclear receptor ROR-gamma (Mus musculus) (UniProt P51450). As to the kind of experiment: qHTS for inhibitors of ROR gamma transcriptional activity. Further: nearly all actives have a fitted effect of over 60% in size. The note with it: Drosophila S2 Gal4-RORgamma UAS-luciferase reporter, 20 h; series mostly up to 53.6 µM; activity change, negative = inhibition: at the top concentration. Put shortly:
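Drosophila S2 cells stably expressing Gal4-DBD/mouse RORγ fusion under metallothionein promoter plus UAS-luciferase; compound 1 h, then 700 uM CuSO4 induction for 20 h at ambient temperature; inhibition read as reduced luminescence.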
Background: qHTS replaces the single test concentration by a dilution series.
On to `C=CC#N`, for which the “activity change, negative = inhibition” value was 3.71% (inactive).

For the compound `CC1=CC(=O)C2=C(C)C[C@H](O)[C@H]3[C@H](C)C(=O)O[C@@H]3C12` (some centres undefined), the “activity change, negative = inhibition” value is 2.61% (inactive).

`COC(=O)N1C(c2ccccc2)C1c1ccccc1` (centres undefined): the “activity change, negative = inhibition” value was 19% (inactive).

`O=[N+]([O-])c1ccc(Cl)c(Cl)c1`: the “activity change, negative = inhibition” value is 7.3% (inactive).

`CC(=O)Oc1ccccc1C(=O)Nc1ncc([N+](=O)[O-])s1`: the “activity change, negative = inhibition” value was -79.1% (inactive).

Consider `Clc1ccccc1`, for which the Potency result is “inactive”.

For `COC1=C[C@]23CCCN2CCc2cc4c(cc2[C@@H]3[C@@H]1O)OCO4`, the “activity change, negative = inhibition” value is 6.52% (inactive).

Turning to `CC(C)(O)c1[se]c2ccccc2c1I`, the “activity change, negative = inhibition” value is -2.25% (inactive).

Consider `CCCCCCCCc1[se]c2ccccc2c1Br`, for which the “activity change, negative = inhibition” value is -0.37% (inactive).

In the case of `Cc1ccc(-n2c(O)c(C=NCC3CCCO3)c(=O)[nH]c2=O)c(C)c1` (centres undefined), the “activity change, negative = inhibition” value is 1.05% (inactive).

Take `Cc1nc2ccccn2c1P(=S)(N1CCCCC1)N1CCCCC1`: the Potency is 7.08 µM (active).

For the compound `CC(C)(c1ccccc1)c1ccc(O)cc1`, the “activity change, negative = inhibition” value is 2.59% (inactive).

In the case of `O=P1(Oc2ccccc2)CC(O)C(O)C(COCc2ccccc2)O1` (centres undefined), the “activity change, negative = inhibition” value is -1.94% (inactive).

On to `COc1cccc(OC)c1C(=O)NC(=S)N1C[C@H]2C[C@H](C1)c1cccc(=O)n1C2`, for which the “activity change, negative = inhibition” value is -0.303% (inactive).

For `COC1CC(OC2CC[C@@]3(C=O)C4CC[C@]5(C)C(C6=CC(=O)OC6)CC[C@@]5(O)C4CC[C@]3(O)C2)OC(C)C1O` (some centres undefined), the “activity change, negative = inhibition” value is 1.32% (inactive).

On to `CCCCC#N`, for which the “activity change, negative = inhibition” value is 1.58% (inactive).

For the compound `c1ccc2sc(SNC3CCCCC3)nc2c1`, the Potency was 8.91 µM (active).

With `N#Cc1cc(Br)c(O)c(Br)c1`, the “activity change, negative = inhibition” value was 29.7% (inactive).

With `C[C@@H]1C[C@@H]2O[C@H]2/C=C\C=C\C(=O)Cc2c(Cl)c(O)cc(O)c2C(=O)O1`, the Potency is 10 µM (active).

Consider `CCN(CC)c1nc(C)cc(OP(=S)(OC)OC)n1`, for which the “activity change, negative = inhibition” value is 11.2% (inactive).

For the compound `CO[C@H]1[C@@H](O)[C@@H](C)O[C@H](O[C@H]2[C@H](Oc3cccc4c(O)c5c(=O)oc6ccc(C)c7c(=O)oc(c34)c5c67)O[C@H](C)[C@H](O)[C@@H]2O)[C@@H]1O`, the Potency is 11.2 µM (active).

Consider `Cc1cc(C)cc(NC(=S)NC2CC3CCCC(C2)N3Cc2cccs2)c1` (centres undefined), for which the Potency is 8.91 µM (active).

Take `c1ccc2c(c1)[I+]c1ccccc1-2`: the “activity change, negative = inhibition” value is -83.8% (inactive).

With `CC(C)(c1ccc(OC[C@@H]2CO2)cc1)c1ccc(OC[C@H]2CO2)cc1`, the “activity change, negative = inhibition” value is -11.2% (inactive).
